Rows were chosen to be rich in hits. Some 1.6% of all compounds tested hit in one or more screens of this group.
Mtb hypoxia rep: PubChem AID 1159583. fluorescence inhibition, % (test concentration not listed). 300,000 tested, 0.1% active. M. tuberculosis hypoxia-regulated fluorescent reporter, fluorescence; in the data active = fluorescence inhibition mostly above about 23%, no sharp cut-off; inactive = mostly below about 17%
RecA splice inh: Mtb RecA intein splicing inhibitors, primary screen, biochemical, fluorescence, HTS; Protein RecA (Mycobacterium tuberculosis (strain ATCC 25618 / H37Rv)), P9WHJ3; cell-free RecA intein splicing; inhibition, % (test concentration not listed); 290,000 tested, 0.75% active; in the data active = inhibition above about 30%;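 note: 0% = vehicle wells and 100% = reference inhibitor control wells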
Target sequence (P9WHJ3 whole entry, looked up, canonical isoform): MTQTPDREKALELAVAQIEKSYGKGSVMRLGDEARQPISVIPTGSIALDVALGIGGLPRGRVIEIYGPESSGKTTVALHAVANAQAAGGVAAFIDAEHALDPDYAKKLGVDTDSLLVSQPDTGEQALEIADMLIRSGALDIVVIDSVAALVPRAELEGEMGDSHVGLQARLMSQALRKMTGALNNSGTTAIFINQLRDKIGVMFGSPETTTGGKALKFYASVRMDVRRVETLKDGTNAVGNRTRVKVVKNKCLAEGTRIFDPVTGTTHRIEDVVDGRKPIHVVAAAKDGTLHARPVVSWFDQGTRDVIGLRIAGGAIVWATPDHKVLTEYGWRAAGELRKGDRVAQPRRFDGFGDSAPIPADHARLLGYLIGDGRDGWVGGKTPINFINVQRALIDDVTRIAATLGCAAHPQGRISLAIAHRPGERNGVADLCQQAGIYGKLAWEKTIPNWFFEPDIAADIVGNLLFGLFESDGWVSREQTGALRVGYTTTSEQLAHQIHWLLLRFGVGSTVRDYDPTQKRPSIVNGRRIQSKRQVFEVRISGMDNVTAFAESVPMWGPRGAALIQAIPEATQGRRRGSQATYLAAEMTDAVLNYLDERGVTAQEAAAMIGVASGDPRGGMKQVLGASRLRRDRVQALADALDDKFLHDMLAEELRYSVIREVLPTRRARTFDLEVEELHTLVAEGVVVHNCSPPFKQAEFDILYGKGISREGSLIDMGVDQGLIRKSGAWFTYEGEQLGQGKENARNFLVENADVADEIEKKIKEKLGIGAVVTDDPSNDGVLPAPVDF
BJeLR viability: MLPCN primary cell-based screen for lethality selective to Ras in HRASV12 cells; BJeLR (HRASV12) viability, CellTiter-Glo ATP luminescence, 48 h; inhibition, % (no concentration beside the values); 300,000 tested, 0.17% active; in the data active = inhibition above about 50%
Sa ugtP lethal: growth inhibition of ugtP-null S. aureus, primary screen, RN4220 ugtP deletion, OD600. AID 1259309, 2017. 330,000 tested, 0.54% active. 16 h. growth inhibition, % (no concentration beside the values); in the data active = growth inhibition above about 68%;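 note: plate controls were untreated wells for no effect and antibiotic for full effect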
CCHFV vOTU inh: CCHFV vOTU protease inhibitors, primary screen, biochemical, Pep-AMC substrate, fluorescence. inhibition, % at 11.5 µM. Crimean-Congo hemorrhagic fever virus L polyprotein viral ovarian tumor (vOTU) protease …. 370,000 tested, 0.55% active; in the data active = inhibition above about 30%; note: 0% = vehicle wells with enzyme and 100% = no enzyme wells
Sa RN4220 lethal: growth inhibition of S. aureus RN4220, primary screen, OD600 | AID 1259311, 2017 | inhibition, % (test concentration not listed) | 330,000 tested, 0.33% active | 16 h; in the data active = inhibition above about 85%;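 note: plate controls were untreated cells for no effect and reference antibiotic for full effect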
* marks the source's active call; other numbers are inactive results; ! = repeats disagree.

What do the screens show for `COc1ccc(C2C=CCN(C(=O)c3ccc(C)cc3)C(C)C(=O)N2Cc2ccc(F)cc2)cc1` (configuration not stated)?
Mtb hypoxia rep: 0.6; Sa ugtP lethal: 3.8; Sa RN4220 lethal: 11.0

What do the screens show for `CCOc1ccccc1C1C2=C(COC2=O)Nc2cc3c(cc21)OCO3` (configuration not stated)?
Mtb hypoxia rep: 8.2; RecA splice inh: -6.3; BJeLR viability: 41.2; Sa ugtP lethal: -1.9; CCHFV vOTU inh: -11.7; Sa RN4220 lethal: 3.6

What do the screens show for `CCOC(=O)c1c(NC(=O)CN2C(=O)NC3(CCCCC3C)C2=O)sc(C)c1CC` (configuration not stated)?
Mtb hypoxia rep: 7.5; RecA splice inh: -1.9; BJeLR viability: -0.9; Sa ugtP lethal: 3.5; CCHFV vOTU inh: 24.2; Sa RN4220 lethal: 2.1

What do the screens show for `Cc1nc2ccc(CN(C)c3ccc(C(=O)N[C@@H](CCC(=O)O)C(=O)O)s3)cc2c(=O)[nH]1`?
RecA splice inh: -3.8; BJeLR viability: 71.9*

What do the screens show for `NC(N)=N/N=C/c1ccc(OCc2ccccc2)cc1`?
RecA splice inh: 5.8; BJeLR viability: -0.3; CCHFV vOTU inh: 10.7

How did Cc1cc(C)cc(C(=O)NC(=S)Nc2ccc(Cc3ccncc3)cc2)c1 do in these assays?
Mtb hypoxia rep: 5.2; RecA splice inh: 2.8; BJeLR viability: 3.4; Sa ugtP lethal: 86.7*; CCHFV vOTU inh: 0.1; Sa RN4220 lethal: 1.7

What do the screens show for `CCN(c1ccccc1)S(=O)(=O)c1ccc(Cl)c(NC(=O)COC(=O)c2cc(O)c3ccccc3c2O)c1`?
RecA splice inh: 80.3*; BJeLR viability: 3.4

How did Cc1cc(C)cc(NC(=O)CSc2ccc(-c3ccccn3)nn2)c1 do in these assays?
Mtb hypoxia rep: 13.4; RecA splice inh: -1.1; BJeLR viability: 0.8; Sa ugtP lethal: 0.0; CCHFV vOTU inh: -16.0; Sa RN4220 lethal: 2.4

How did O=C(NC(c1ccccc1)C1CC1C(=O)NCc1ccccn1)OCc1ccccc1 (configuration not stated) do in these assays?
Mtb hypoxia rep: 17.1; Sa ugtP lethal: 1.0; Sa RN4220 lethal: 3.9

What do the screens show for `COc1cccc2c1-c1c(O)cccc1C2=O`?
Mtb hypoxia rep: 8.8; RecA splice inh: -2.5; BJeLR viability: -2.6; Sa ugtP lethal: 29.6; CCHFV vOTU inh: -0.1; Sa RN4220 lethal: 2.7

How did CCCc1c(C)c2c(C)[nH]nc2oc1=O do in these assays?
Mtb hypoxia rep: -0.6; RecA splice inh: 41.1*; BJeLR viability: -3.5; Sa ugtP lethal: 6.7; CCHFV vOTU inh: 5.2; Sa RN4220 lethal: 15.3

What do the screens show for `O=C(O)c1cccc(NS(=O)(=O)c2ccc3nnn(O)c3c2)c1`?
RecA splice inh: -1.3; BJeLR viability: -2.8; Sa ugtP lethal: 0.0; CCHFV vOTU inh: 10.9; Sa RN4220 lethal: -0.9

Results for COCc1[nH]nc2c1C(c1ccc(OC)cc1)C(C#N)=C(N)O2 (configuration not stated) ?
Mtb hypoxia rep: -4.4; RecA splice inh: 58.4*; BJeLR viability: 13.4; Sa ugtP lethal: 5.3; CCHFV vOTU inh: 3.6; Sa RN4220 lethal: 11.5

What do the screens show for `CC[C@@H](C)[C@@H]1CN([C@@H](CN2CCC[C@H]2CN2C(N)=NC[C@H]2CC(C)C)C(C)C)C(=N)N1CCCC1CCCC1`?
Mtb hypoxia rep: 19.9; Sa ugtP lethal: 100.5*; CCHFV vOTU inh: -2.5; Sa RN4220 lethal: 100.3*

How did CC(C)=CCc1c(-c2ccc(O)cc2O)oc2cc3c(c(O)c2c1=O)C=CC(C)(C)O3 do in these assays?
RecA splice inh: -1.8; BJeLR viability: -13.8; Sa ugtP lethal: 97.3*; Sa RN4220 lethal: 95.9*

What do the screens show for `COc1ccccc1/C=C/C1(C(=O)NC2CCCC2)CC(=O)N1c1ccc(C)cc1` (configuration not stated)?
Mtb hypoxia rep: 7.4; RecA splice inh: 34.4*; BJeLR viability: 2.7; Sa ugtP lethal: -19.2; CCHFV vOTU inh: 6.1; Sa RN4220 lethal: 6.4

How did S=c1nc[nH]c2nc[nH]c12 do in these assays?
RecA splice inh: -1.7; BJeLR viability: 76.4*; Sa ugtP lethal: -2.9; CCHFV vOTU inh: 5.1; Sa RN4220 lethal: 5.0

How did Cc1cc(C(F)F)nn1CC(=O)NC1C(=O)N2C(C(=O)O)=C(CSc3nnnn3C)CSC12 (configuration not stated) do in these assays?
RecA splice inh: 25.1; BJeLR viability: 3.4; Sa ugtP lethal: 99.6*; CCHFV vOTU inh: 14.3; Sa RN4220 lethal: 99.8*

Results for O=c1cnn(Cc2ccc(F)cc2)c2ccccc12 ?
Mtb hypoxia rep: 2.1; RecA splice inh: -2.3; BJeLR viability: 4.8; Sa ugtP lethal: -1.2; CCHFV vOTU inh: 4.7; Sa RN4220 lethal: 2.4

How did NC(N)=NN=Cc1ccc(OCc2ccccc2)c(OCc2ccccc2)c1 do in these assays?
Mtb hypoxia rep: 12.0; Sa ugtP lethal: 100.5*; Sa RN4220 lethal: 100.7*

Results for Cc1nc(N)nc(N)c1/C=C/C(C)(C)c1ccc(Cl)cc1 ?
RecA splice inh: 7.9; BJeLR viability: 68.6*; Sa ugtP lethal: 99.7*; CCHFV vOTU inh: -0.9; Sa RN4220 lethal: 99.0*

What do the screens show for `Cc1cc(C)nc(SCc2ccc(C(=O)NN=Cc3ccccc3C(=O)O)cc2)n1`?
Mtb hypoxia rep: 15.5; Sa ugtP lethal: -2.5; Sa RN4220 lethal: 15.8

How did CCCCCCC[N+](CC)(CC)CCCCc1ccc(Cl)cc1 do in these assays?
Mtb hypoxia rep: 23.3; Sa ugtP lethal: 100.3*; CCHFV vOTU inh: 15.4; Sa RN4220 lethal: 94.5*

What do the screens show for `C#Cc1ccc(C2C=C(C(=O)N3CCOCC3)OC(OCCCCO)C2)cc1` (configuration not stated)?
Mtb hypoxia rep: 18.3; Sa ugtP lethal: 2.6; Sa RN4220 lethal: 4.8

How did COC(CC=CC(O)C(C)OCc1ccccc1)OC (configuration not stated) do in these assays?
Mtb hypoxia rep: 8.6; Sa ugtP lethal: -0.8; Sa RN4220 lethal: 4.9

Results for O=C(O)c1ccc([N+](=O)[O-])c2c1C(=O)c1ccccc1C2=O ?
Mtb hypoxia rep: 11.3; RecA splice inh: 47.2*; BJeLR viability: -3.2; Sa ugtP lethal: 3.7; CCHFV vOTU inh: 20.5; Sa RN4220 lethal: 1.4

What do the screens show for `O=C(c1cc2c(s1)CCCC2)N1CCN(Cc2ccc3c(c2)OCO3)CC1`?
RecA splice inh: 5.9; BJeLR viability: -9.2; Sa ugtP lethal: 13.2; CCHFV vOTU inh: 11.2; Sa RN4220 lethal: -1.7

What do the screens show for `COc1ccc(NC=CC(=O)c2ccc(Oc3ncccn3)cc2)cc1`?
Mtb hypoxia rep: 11.2; Sa ugtP lethal: 0.4; Sa RN4220 lethal: 3.7

What do the screens show for `CNC(=O)c1nnsc1S(=O)c1ccc(Cl)cc1` (configuration not stated)?
Mtb hypoxia rep: 20.4; RecA splice inh: 40.2*; BJeLR viability: 22.8; Sa ugtP lethal: 100.3*; CCHFV vOTU inh: 1.9; Sa RN4220 lethal: 99.3*
